DT40 TDP1 CPT: growth inhibition of DT40 Tdp1-/-;hTDP1 cells with camptothecin (screen for TDP1 inhibitors). AID 686979. Potency, µM (top dose mostly 46.2 µM), most hits filed as inhibitors. 420,000 tested, 12% active. chicken DT40 Tdp1-/-;hTDP1 cells + 20 nM CPT, ATP luminescence, 48 h; further: nearly all actives have a fitted effect of over 55% in size
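Cell growth measured by CellTiter-Glo luminescence after a minimum 48 h, 37 C compound exposure with 20 nM CPT in Tdp1-knockout DT40 cells stably expressing hTDP1, seeded 400/well; qHTS titration format.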
TDP1 cell noCPT: qHTS for Inhibitors of human tyrosyl-DNA phosphodiesterase 1 (TDP1): qHTS in cells in absence of CPT; Potency, µM (doses to about 46.2 µM), most hits filed as inhibitors; AID 686978, 2013; 420,000 tested, 15% active; DT40 Tdp1-/- hTDP1 cells, no CPT, ATP luminescence, 48 h; further: nearly all actives have a fitted effect of over 55% in size
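Growth of hTDP1-complemented DT40 Tdp1-knockout cells is measured by ATP luminescence after at least 48 hr compound exposure at 37 °C, with DMSO substituting for the 20 nM CPT used in the parallel screen.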
HT1080NT lethal: kills 2HG-producing HT-1080-NT fibrosarcoma cells; HT-1080-NT fibrosarcoma viability, CellTiter-Glo ATP luminescence, 48 h; Potency, µM (highest dose often 46.1 µM), usual class: cytotoxic; 360,000 tested, 1.6% active;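 further: NT is the 2HG producing partner of a matched IDH1 knockdown line; nearly all actives have a fitted effect of over 55% in size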
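750 cells/well, RPMI + 5% FBS; 2 h settle, compound pin-transfer, 48 h at 37 degrees C. CellTiter-Glo 10 min RT, luminescence. Normalized to DMSO and media-only wells.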
KB-3-1 cytotox: kills parental KB-3-1 adenocarcinoma cells. KB-3-1 viability, CellTiter-Glo ATP luminescence, 72 h. 400,000 tested, 1.4% active. Potency, µM (highest dose often 46.1 µM), hits mostly cytotoxic; further: nearly all actives have a fitted effect of over 60% in size
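Here the drug-naive KB-3-1 line serves as comparator for MDR sub-line selectivity; cells received compound titrations, 72 h at 37 °C, then CellTiter-Glo readout.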
HT1080 IDH1KD tx: kills HT-1080 cells with IDH1 knockdown; 360,000 tested, 2% active; Potency, µM (titrated, usually from 46.1 µM), actives largely listed as cytotoxic; HT-1080 IDH1 knockdown viability, ATP luminescence, 48 h
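Luminescent ATP read-out (CellTiter-Glo, 10 min at room temperature) after 48 h compound exposure at 37 °C gave viability of IDH1-knockdown HT-1080 cells. Activity was normalised to DMSO and cell-free wells, then fitted as concentration-response curves.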
KB-V1 cytotox: KB-V1 MDR subline cytotoxicity | KB-V1 MDR cells viability, CellTiter-Glo, 72 h | Potency, µM (doses to about 46.1 µM), hits mostly cytotoxic | 400,000 tested, 3.4% active; further: nearly all actives have a fitted effect of over 60% in size
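Cells of the MDR subline KB-V1 are plated, dosed with compound at multiple concentrations, and incubated 72 h at 37 degrees C; CellTiter-Glo is then added and luminescence read after 10 min.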
A number is an active result; i = inactive; ? = inconclusive; nt = not tested or not shown; [ ] = remark or other dose. Only some compounds are listed: those with a hit (about 19% of all), similar ones and a draw of the others. The call rests on the fitted dose curve; in most records, active means well fitted curve in the direction sought with a large enough effect; inconclusive means small, poorly fitted or top-dose-only effect, or another doubt; inactive means no such curve, though single readings can be large; an effect the other way counts as inactive or inconclusive.

SMILES	DT40 TDP1 CPT	TDP1 cell noCPT	HT1080NT lethal	KB-3-1 cytotox	HT1080 IDH1KD tx	KB-V1 cytotox
CCOc1ccc(-c2nc3c(c(CC)nn3-c3ccccc3)c3cc(OC)c(OC)cc23)cc1	i	i	nt	i	nt	i
CC(=O)O[C@@]1(C(C)=O)CCC2C3C=C(Cl)C4=CC(=O)C5CC5[C@@]4(C)C3CC[C@]21C (some centres not stated)	21µM	21µM	nt	nt	nt	nt
CCOC(=O)c1c(NC(NC(C)=O)C(Cl)(Cl)Cl)sc2c1CCCC2 (configuration not stated)	16µM	?	?	?	i	i
Cc1cn([C@H]2C[C@H](O)[C@@H](CNC/C=C/c3ccccc3[N+](=O)[O-])O2)c(=O)[nH]c1=O	i	?	i	i	i	i
O=C(NC1(C(F)(F)F)OCCO1)c1ccc(F)cc1	i	i	i	i	i	i
O=C(NCc1ccccc1)C(=O)Nc1c2c(nn1-c1ccc(F)cc1)CSC2	?	16µM	nt	i	nt	i
O=C(CCS(=O)(=O)c1ccc(Br)cc1)N1CCN(c2ccc(F)cc2)CC1	?	16µM	i	i	i	i
O=C(Cn1cnc([N+](=O)[O-])n1)N/N=C/c1cccc(Cl)c1	i	i	i	i	i	i
O=C(Nc1cccc(Cl)c1)NC1(C(=O)NCc2cccs2)CCCCC1	21µM	26µM	?	i	i[9.24 µM]	i
CCOc1ccc(CN2CCc3nc(N4CCN(c5ccccc5OC)CC4)ncc3C2)cc1OC	9.2µM	10µM	nt	?	nt	?
N#C/C(=C\c1ccc(Cl)cc1)C(=O)NCC1CCCO1 (configuration not stated)	?	?	nt	i	nt	i
COc1ccc(CCNC(=O)C2CCN(C(=O)c3ccc([N+](=O)[O-])cc3)CC2)cc1	i	i	i	i	i	i
CCC(C)(C)c1nnc(NC(=O)C2CCN(C(=O)c3ccco3)CC2)s1	21µM	?	i	i	i	i
CCOC(=O)C1=C(N)Oc2ccc3ccccc3c2C1c1ccc(O)c(OC)c1 (configuration not stated)	i	?	20.6µM	i	?	i
CCOC(=O)Nc1ccc2c(c1)Nc1ccccc1S2	23.1µM	20.6µM	?	i	?	?
Cc1ccc(S(=O)(=O)n2nc(-c3ccc(Cl)cc3)nc2NCc2ccc(F)cc2)cc1	nt	nt	nt	i	nt	?
CC(=O)c1c(C)[nH]c(C(=O)Nc2cccc(S(=O)(=O)N3CCOCC3)c2)c1C	?	?	i	i	i	i
Cc1nn(CC(C)C)c(Cl)c1C(=O)N(c1ccc(Cl)cc1F)S(C)(=O)=O	i	?	?	i	i	?
COc1ccc(S(=O)(=O)NCC2CCCN(Cc3ccc(O)cc3)C2)cc1 (configuration not stated)	i	i	i	i	i	?
Cc1cc(NC(=O)Nc2nnc(N(C)Cc3ccccc3)s2)ccc1Br	?	?	nt	i	nt	i
CCN(CC)C(=O)C1CCCN(Cc2ccccc2)C1 (configuration not stated)	?	i	i	i	i[9.24 µM]	i
Fc1cccc(CSc2nc(NCCc3ccccc3)c3ccccc3n2)c1	16.4µM	23.1µM	nt	nt	nt	nt
COc1ccc(C)cc1NC(=O)C1CCN(S(=O)(=O)Cc2ccccc2)CC1	i	i	nt	i	nt	i
CN(Cc1ccc(Cl)cc1)C(CCc1ccccc1)C(=O)NC1CCCCC1 (configuration not stated)	?	15µM	?	i	?	i
Cc1noc(C)c1S(=O)(=O)Nc1ccc(C(=O)N2CCN(c3ccc(Cl)cc3)CC2)cc1	?	16µM	i	i	i	i

Assay outcomes from PubChem.
